TDP1 cell CPT: qHTS for Inhibitors of human tyrosyl-DNA phosphodiesterase 1 (TDP1): qHTS in cells in presence of CPT; AID 686979, 2013; 420,000 tested, 12% active; Potency, µM (top dose mostly 46.2 µM), without a hit: at the highest dose activity change, negative = growth inhibition, most hits filed as inhibitors; chicken DT40 Tdp1-/-;hTDP1 cells + 20 nM CPT, ATP luminescence, 48 h; also: potency is read from the fitted curve at half-maximal effect; % is scaled to controls: 0 for no effect and ±100 for the full control effect; nearly all actives have a fitted effect of over 55% in size
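Chicken DT40 Tdp1-/- cells complemented with human TDP1, 400 cells/well, exposed to compounds plus 20 nM camptothecin for at least 48 h at 37 C; viability read as ATP content by CellTiter-Glo luminescence.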
TGFb inhibitor: qHTS for Inhibitors of TGF-b; HepG2 CAGA-GFP TGF-b/SMAD3 reporter, GFP fluorescence, 18 h; TGF-beta stimulated, 500 pg/mL final; 410,000 tested, 1.2% active; Potency, µM (doses to about 46.1 µM), without a hit: top-dose activity, negative = inhibition, most hits filed as inhibitors; also: potency is read from the fitted curve at half-maximal effect; % is scaled to controls: 0 for no effect and ±100 for the full control effect; nearly all actives have a fitted effect of over 65% in size
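HEPG2 CAGA-GFP cells (1000/well, DMEM with 1% FBS) were pre-incubated 2 h at 37 degrees C, given compound by pin tool, then stimulated with TGF-beta at 500 pg/mL final for 18 h before per-cell GFP fluorescence imaging.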
TDP1 cell noCPT: qHTS for Inhibitors of human tyrosyl-DNA phosphodiesterase 1 (TDP1): qHTS in cells in absence of CPT; DT40 Tdp1-/- hTDP1 cells, no CPT, ATP luminescence, 48 h; Potency, µM (series often up to 46.2 µM), inactives show top-dose activity change, negative = growth inhibition, actives largely listed as inhibitors; 420,000 tested, 15% active; also: potency is read from the fitted curve at half-maximal effect; % is scaled to controls: 0 for no effect and ±100 for the full control effect; nearly all actives have a fitted effect of over 55% in size
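Compound effects on proliferation are scored in DT40 Tdp1-/-;hTDP1 cells in the absence of CPT. ATP levels (CellTiter-Glo luminescence) are recorded after a ≥48 hr, 37 °C incubation.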
S-ASM inh: Inhibitors of Secretory Acid Sphingomyelinase (S-ASM): qHTS. Potency, µM (highest dose often 57.5 µM), without a hit: at the highest dose activity change, negative = inhibition, most hits filed as inhibitors. placental ASM, HMU-PC fluorogenic substrate, 60 min. 340,000 tested, 0.006% active. Sphingomyelin phosphodiesterase (Homo sapiens), P17405; also: potency is read from the fitted curve at half-maximal effect
Target sequence (P17405 47-631 limits assumed): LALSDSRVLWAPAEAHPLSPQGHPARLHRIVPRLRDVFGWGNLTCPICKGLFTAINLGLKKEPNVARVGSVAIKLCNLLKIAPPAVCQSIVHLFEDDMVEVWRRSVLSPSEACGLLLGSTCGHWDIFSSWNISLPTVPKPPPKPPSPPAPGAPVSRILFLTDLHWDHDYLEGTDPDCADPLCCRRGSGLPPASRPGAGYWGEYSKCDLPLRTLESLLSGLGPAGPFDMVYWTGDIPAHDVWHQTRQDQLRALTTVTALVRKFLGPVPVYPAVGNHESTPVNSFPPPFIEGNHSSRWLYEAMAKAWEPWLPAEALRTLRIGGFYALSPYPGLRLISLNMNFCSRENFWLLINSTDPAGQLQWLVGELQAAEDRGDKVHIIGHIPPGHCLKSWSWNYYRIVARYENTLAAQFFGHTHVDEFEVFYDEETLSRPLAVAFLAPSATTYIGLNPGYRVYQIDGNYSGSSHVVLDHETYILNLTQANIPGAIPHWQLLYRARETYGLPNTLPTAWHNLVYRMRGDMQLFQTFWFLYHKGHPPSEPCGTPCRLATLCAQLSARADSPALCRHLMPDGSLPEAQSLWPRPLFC
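Fluorescence read-out (Ex 386 nm, Em 447 nm) after stopping the reaction at pH 10. Enzyme: ASM from human placenta; substrate HMU-PC0, 9 uM final; 60 min, 37 °C. Compound preincubation 10 min, ambient temperature.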
IL1B secr inh: qHTS for Inhibitors of Inflammasome Signaling: IL-1-beta AlphaLISA Primary Screen | THP-1 LPS/ATP IL-1B secretion, AlphaLISA, 16 h; hits give low values | AID 743279, 2014 | activity change, % at 57.5 µM | 360,000 tested, 4.7% active; in the data active = activity change below about -50%; inconclusive = mostly about -30% to -49%; also: % is scaled to controls: 0 for no effect and ±100 for the full control effect
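THP-1 cells pretreated 1 hr with compounds (up to 57.5 uM final), then stimulated with LPS (250 ng/mL final) plus ATP (1.25 mM final); secreted IL-1B measured by AlphaLISA after 16 hr, decreased signal indicating inhibition.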
HepG2 viability: qHTS for Inhibitors of TGF-b: Cytotox Counterscreen | HepG2 CAGA-GFP viability, ATP luminescence, 18 h | Potency, µM (series often up to 46.1 µM), for inactives: at the highest dose activity change, negative = cytotoxicity, actives largely listed as cytotoxic | 410,000 tested, 0.76% active | AID 588856, 2011; also: potency is read from the fitted curve at half-maximal effect
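CellTiter-Glo luminescence gave cytotoxicity after 18 hours at 37 degrees C. The cells were HepG2 CAGA-GFP in 1% FBS DMEM, stimulated with 500 pg/mL TGF-beta after compound addition. %Activity was normalised to no-cell wells (complete cell-killing) and DMSO (no toxicity), and curves were fitted and classified.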
* marks the source's active call; other numbers are inactive results; i = inactive; ? = inconclusive; . = not tested or not shown; ! = repeats disagree; [ ] = remark or other dose. Hits are enriched below; roughly 19% of the tested compounds scored in any of these assays. Unless noted, calls follow the shape of the dose curve; as a rule, active = well fitted curve in the direction sought with a large enough effect; inconclusive = small, poorly fitted or top-dose-only effect, or another doubt; inactive = no such curve, though single readings can be large; an effect the other way counts as inactive or inconclusive.

SMILES	TDP1 cell CPT	TGFb inhibitor	TDP1 cell noCPT	S-ASM inh	IL1B secr inh	HepG2 viability
Cc1nnc2n1-c1ccc(Br)cc1C(c1ccccc1Cl)=NC2	?	-6.8%	2.5%	-0.8%	23.4	4.0%
Cc1cc(C)cc(OCC(=O)Nc2ccc(Cl)cc2C(=O)c2ccccc2)c1	-5.4%	1.6%	0.4%	.	.	-4.2%
COc1cc(C(=O)Nc2ccc(Br)cc2C(=O)c2ccccc2Cl)cc(OC)c1OC	?	?	23.1µM*	-11.3%	27.6	-43.2%
O=C(COc1ccccc1)N1CCN(CC2CC=CCC2)CC1 (stereo unspecified)	-4.9%	3.4%	-6.2%	-0.8%	11.8	15.1%
O=C(NCC1=C(c2cccc3ccccc23)C[C@@H]2CC[C@H]1N2Cc1ccco1)c1cccs1	?	?	14.6µM*	.	-1.6	-50.6%
COCCCN1Cc2ccccc2C1=N	-2.8%	19.9%	-4.7%	2.5%	17.2	-4.3%
CCOC(=O)c1c(NC(NC(=O)CF)C(Cl)(Cl)Cl)sc2c1CCCC2 (stereo unspecified)	13µM*	?	?	-9.9%	-12.9	-20.0%
Cc1nc2ccccc2c(=O)n1-c1cccnc1	-10.2%	-3.9%	-3.0%	0.5%	-29.9	-7.7%
O=C(Nc1ccc(Cl)cc1C(=O)c1ccccc1)c1ccccc1Br	?	?	2.91µM*	.	.	-53.0%
Cc1ccc2nc(N)[nH]c(=O)c2c1Sc1ccncc1	?	.	0.376µM*	.	.	.
COc1ccc(CCNC(=O)CCn2c(=O)oc3ccccc32)cc1	-4.1%	-2.6%	-2.6%	-0.3%	2.5	-38.4%
CN(C)c1ccc(/C=C/c2ccnc3c(O)cccc23)cc1	-97.5%	-0.8%	10µM*	.	.	-3.7%
COc1ccc(OC)c(CNC(=O)CCS(=O)(=O)c2ccc3c(c2)oc(=O)n3C)c1	0.4%	?	15.5%	-1.6%	18.0	-0.6%
Cc1cccc(N2CCN(CCc3ccccc3)CC2)c1C	?	?	?	-1.8%	-14.6	-69.8%
O=C(NCc1ccccc1)c1cccc(Nc2nc3ccccc3n3nnnc23)c1	20.6µM*	-4.1%	14.6µM*	.	.	-1.7%
O=C1c2ccccc2-n2nnc(-c3ccccc3)c2C2c3cc(Br)ccc3CCN12 (stereo unspecified)	-15.6%	-17.8%	?	.	0.0	-4.3%
C[C@]12CCC3C(C(=O)C[C@H]4C[C@@H](O)CC[C@]34C)C1CCC2=O (stereo partly specified)	-3.0%	0.0%	-15.9%	0.6%	6.1	-1.3%
CCCCC(=O)OCC(=O)C1(O)Cc2c(O)c3c(c(O)c2C(OC2CC(NC(=O)C(F)(F)F)C(O)C(C)O2)C1)C(=O)c1c(OC)cccc1C3=O (stereo unspecified)	1.16µM*	?	2.06µM*	?	?	-41.7%
CC[C@@H](C(=O)O)[C@@H]1O[C@@H]([C@@H](C)[C@H](O)[C@H](C)C(=O)[C@H](CC)[C@H]2O[C@]3(C=C[C@@H](O)[C@]4(CC[C@@](C)([C@H]5CC[C@](O)(CC)[C@H](C)O5)O4)O3)[C@H](C)C[C@@H]2C)[C@@H](C)C[C@@H]1C	0.473µM*	.	0.266µM*	.	.	.
CCCCOc1ccc(CCN)cc1Cl	2.31µM*	?	2.06µM*	0.1%	-68.8*	-75.9%
O=C1NC(=O)N(CCC2=CCCCC2)C(=O)/C1=C\c1cccs1	?	1.3%	?	-0.6%	-14.4	8.2%
C=C[C@H]1CN2CC[C@H]1C[C@H]2c1[nH]c2ccccc2c1CCO	14.3%	.	-25.9%	.	.	.
C=C(CO)CC1CC(O)[C@]2(C)OC3CC4OC5C[C@]6(C)O[C@]7(C)CCC8OC9C[C@]%10(C)OC%11C(C)=CC(=O)OC%11CC%10OC9C[C@@H](C)C8OC7CC6O[C@]5(C)C/C=C\C4OC3CC2O1 (stereo partly specified)	23.1µM*	0.8%	16.4µM*	-0.2%	-26.0	-0.5%
C=CCc1ccccc1OCCn1c(C2CC(=O)N(Cc3ccc(F)cc3)C2)nc2ccccc21 (stereo unspecified)	16.4µM*	15.8µM*	?	.	.	-108.4%
NC(Cc1ccc(Cl)cc1)c1csc(Nc2ccccn2)n1 (stereo unspecified)	14.6µM*	?	13µM*	.	-66.2*	-106.4%
SMILES	TDP1 cell CPT	TGFb inhibitor	TDP1 cell noCPT	S-ASM inh	IL1B secr inh	HepG2 viability
COC(=O)C1=CN(c2ccc(C(C)(C)C)cc2)C(N)=C(C#N)C1c1cccc([N+](=O)[O-])c1 (stereo unspecified)	?	.	23.1µM*	.	-16.5	.
Cn1c(C(=O)N2CCN(c3nc4ccccc4s3)CC2)cc2sccc21	23.1µM*	1.1%	?	?	-12.1	-7.7%
COc1cccc(NC(=O)Cn2cc(C(=O)c3ccccc3)c3ccccc32)c1	?	10µM*	?	.	.	-17.7%
N#CC(C#N)=Cc1cc(O)c(O)c(O)c1	9.44µM*	.	15µM*	.	.	.
Cc1ccc2c(c1)[C@]13CCCC[C@@H]1[C@H](C2)N(C)CC3	-4.0%	.	-19.9%	.	.	.
CCCCN1CC(=O)N2[C@H]3c4cc(C)ccc4OC[C@@H]3[C@H](c3ccccc3)[C@]2(C)C1=O	?	?	?	2.6%	-5.5	-9.5%
CCCC12CN3CC(C)(CN(C1)C3c1c(C)[nH]c(=O)[nH]c1=O)C2=O (stereo unspecified)	-3.4%	27.7%	-23.5%	.	.	-1.8%
Cn1ncc2c(NCc3ccc(Cl)cc3)ncnc21	?	-16.1%	?	.	.	-7.5%
CN(C)C1C(=O)C(C(N)=O)=C(O)[C@@]2(O)C(=O)C3=C(O)c4c(O)cccc4[C@](C)(O)C3C(O)C12 (stereo partly specified)	-17.7%	.	-26.2%	.	.	.
CC(=O)NCC(N)C(=O)c1ccc(C)cc1 (stereo unspecified)	?	.	15.8µM*	.	.	.
CC/C(=C(\c1ccc(O)cc1)c1ccc(OCCN(C)C)cc1)c1ccccc1	?	?	14.6µM*	-5.0%	12.0	-97.0%
O=c1c2ccccc2nc2n1CCS2(=O)=O	2.91µM*	?	-109.4%	0.9%	-88.5*	-28.9%
COc1cc2c(cc1OC)C13CCN4CC5CCOC6CC(=O)N2C1C6C5CC43 (stereo unspecified)	8.0%	0.0%	10.1%	3.9%	30.4	5.3%
